Experimental data reported in PubChem BioAssay.
Calls of active or inactive are those of the source. Unless noted, no rule for the calls is given here.

Legend:
[1] = anti-His antibody binders, primary screen, artefact control for SMM control protein annotation, biochemical, small-molecule microarray, 635 nm fluorescence (AID 1128); conditions: anti-His Alexa647 antibody binding, higher = more signal;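 also: score merges feature fluorescence with signal-to-noise for each printed compound spot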
[2] = system: Human papillomavirus type 1a E7 protein (residues 1-88); experiment: HPV1a E7 small-molecule binders, primary screen, biochemical, small-molecule microarray, residues 1-88, 635 nm (AID 1129); conditions: small-molecule microarray binding, fluorescence 635 nm; higher = more signal
[3] = target: Focal adhesion kinase 1 (Homo sapiens) (UniProt Q05397); experiment: small-molecule microarray binders of FAK, primary screen, biochemical, 635/667 nm fluorescence, BSA, DTT (AID 1130); conditions: PTK2 binding, 635 nm fluorescence, higher = more signal;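 also: composite of spot emission at 667 nm and signal to noise over triplicate slides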
Sequence of Focal adhesion kinase 1 (Homo sapiens) (Q05397 whole entry, looked up): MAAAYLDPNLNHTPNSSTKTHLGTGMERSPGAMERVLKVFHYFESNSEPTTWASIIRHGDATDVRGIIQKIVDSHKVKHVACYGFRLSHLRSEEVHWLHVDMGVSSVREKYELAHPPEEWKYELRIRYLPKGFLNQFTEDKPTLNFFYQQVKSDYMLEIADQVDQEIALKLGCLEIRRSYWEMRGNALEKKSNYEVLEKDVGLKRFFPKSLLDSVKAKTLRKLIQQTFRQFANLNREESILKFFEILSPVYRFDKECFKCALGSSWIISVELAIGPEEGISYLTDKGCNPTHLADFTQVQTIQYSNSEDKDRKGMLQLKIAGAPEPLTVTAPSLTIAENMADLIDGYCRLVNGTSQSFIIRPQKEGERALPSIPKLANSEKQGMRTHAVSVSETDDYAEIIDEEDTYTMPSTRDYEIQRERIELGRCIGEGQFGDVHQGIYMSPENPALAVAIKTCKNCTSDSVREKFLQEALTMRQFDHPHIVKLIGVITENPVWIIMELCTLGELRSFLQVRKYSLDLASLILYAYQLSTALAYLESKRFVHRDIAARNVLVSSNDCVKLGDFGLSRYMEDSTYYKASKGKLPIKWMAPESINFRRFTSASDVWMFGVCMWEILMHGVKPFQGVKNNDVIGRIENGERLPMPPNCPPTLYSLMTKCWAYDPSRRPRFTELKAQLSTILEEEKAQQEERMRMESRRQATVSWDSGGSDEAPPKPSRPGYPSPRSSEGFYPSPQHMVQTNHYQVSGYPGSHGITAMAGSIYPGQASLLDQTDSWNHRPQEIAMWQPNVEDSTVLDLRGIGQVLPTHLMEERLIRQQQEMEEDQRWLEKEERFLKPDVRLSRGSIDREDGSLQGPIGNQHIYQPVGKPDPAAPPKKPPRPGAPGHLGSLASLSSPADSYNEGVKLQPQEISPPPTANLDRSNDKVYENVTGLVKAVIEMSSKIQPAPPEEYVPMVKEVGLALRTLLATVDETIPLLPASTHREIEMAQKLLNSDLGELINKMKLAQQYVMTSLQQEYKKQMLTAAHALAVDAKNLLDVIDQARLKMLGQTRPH

[4] = system: Fibrinogen (Alexa647-labelled); experiment: fibrinogen binders on compound microarrays, profiling panel, artefact control for SMM control-protein annotation, biochemical, small-molecule microarray, 635/667 nm fluorescence (AID 1131); conditions: fibrinogen-A647 binding fluorescence, higher = more signal;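 also: z-score merges 667 nm fluorescence with per-spot signal-to-noise over triplicate slides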
[5] = target: Follistatin (Homo sapiens) (UniProt P19883); experiment: follistatin binders on small-molecule microarrays, primary screen, biochemical, small-molecule microarray, 635/667 nm fluorescence (AID 1132); conditions: FST binding, 635 nm fluorescence, higher = more signal
Sequence of Follistatin (Homo sapiens) (P19883 whole entry, looked up): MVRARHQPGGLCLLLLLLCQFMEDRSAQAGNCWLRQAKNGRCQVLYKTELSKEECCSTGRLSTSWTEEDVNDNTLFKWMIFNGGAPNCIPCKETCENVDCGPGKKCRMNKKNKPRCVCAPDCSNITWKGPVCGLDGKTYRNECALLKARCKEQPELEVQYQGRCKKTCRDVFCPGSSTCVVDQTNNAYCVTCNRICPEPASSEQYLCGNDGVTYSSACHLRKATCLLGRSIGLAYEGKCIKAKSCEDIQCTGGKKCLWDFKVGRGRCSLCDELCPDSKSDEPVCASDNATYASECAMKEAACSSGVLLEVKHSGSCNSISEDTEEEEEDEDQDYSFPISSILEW

[6] = target: Fibroblast growth factor 2 (Homo sapiens) (UniProt P09038); experiment: FGF2 binders on small-molecule microarrays, primary screen, biochemical, small-molecule microarray, 635/667 nm fluorescence (AID 1133); conditions: small-molecule microarray binding, FGF2, fluorescence 635/667; higher = more signal
Sequence of Fibroblast growth factor 2 (Homo sapiens) (P09038 whole entry, looked up): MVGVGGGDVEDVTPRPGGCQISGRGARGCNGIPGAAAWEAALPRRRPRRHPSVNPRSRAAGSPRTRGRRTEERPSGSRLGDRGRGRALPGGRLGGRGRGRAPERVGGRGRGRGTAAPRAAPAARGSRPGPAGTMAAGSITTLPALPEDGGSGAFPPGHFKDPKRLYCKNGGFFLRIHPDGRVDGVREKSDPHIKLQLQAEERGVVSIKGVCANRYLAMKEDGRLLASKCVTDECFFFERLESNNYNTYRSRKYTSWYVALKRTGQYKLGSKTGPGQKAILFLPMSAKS

[7] = mitochondrial membrane potential change in A549 cells, profiling panel, cell-based, JC-1 fluorescence, basal, 24 h, 100 nL (AID 1138); conditions: higher = more signal;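 also: A549 lung adenocarcinoma cells under basal conditions with no added stimulus; test concentration not given here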
Lefty1 = Lefty1 binders on small-molecule microarrays, primary screen, biochemical, small-molecule microarray, 635/667 nm fluorescence (AID 1139); conditions: small-molecule microarray binding, fluorescence 635/667; higher = more signal
[8] = system: wheat germ agglutinin (Triticum aestivum), Alexa647-labelled; experiment: wheat germ agglutinin binders on compound microarrays, profiling panel, artefact control for SMM control-protein annotation, biochemical, small-molecule microarray, 635/667 nm fluorescence (AID 1140); conditions: WGA-A647 binding, 635 nm fluorescence, higher = more signal;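 also: score merges 667 nm feature emission with signal to noise over triplicate slides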
[9] = target: Luciferin 4-monooxygenase (Photinus pyralis) (UniProt P08659); experiment: firefly luciferase enzyme inhibitors, primary screen, biochemical, luminescence, purified enzyme, 2006 set (AID 1141); conditions: SteadyGlo luminescence, 30 min, higher = more signal, called active from +8 up or from −8 down;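 also: cell-free assay with purified firefly luciferase at 100 ng per well in PBS; test concentration not given here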
Sequence of Luciferin 4-monooxygenase (Photinus pyralis) (P08659 whole entry, looked up): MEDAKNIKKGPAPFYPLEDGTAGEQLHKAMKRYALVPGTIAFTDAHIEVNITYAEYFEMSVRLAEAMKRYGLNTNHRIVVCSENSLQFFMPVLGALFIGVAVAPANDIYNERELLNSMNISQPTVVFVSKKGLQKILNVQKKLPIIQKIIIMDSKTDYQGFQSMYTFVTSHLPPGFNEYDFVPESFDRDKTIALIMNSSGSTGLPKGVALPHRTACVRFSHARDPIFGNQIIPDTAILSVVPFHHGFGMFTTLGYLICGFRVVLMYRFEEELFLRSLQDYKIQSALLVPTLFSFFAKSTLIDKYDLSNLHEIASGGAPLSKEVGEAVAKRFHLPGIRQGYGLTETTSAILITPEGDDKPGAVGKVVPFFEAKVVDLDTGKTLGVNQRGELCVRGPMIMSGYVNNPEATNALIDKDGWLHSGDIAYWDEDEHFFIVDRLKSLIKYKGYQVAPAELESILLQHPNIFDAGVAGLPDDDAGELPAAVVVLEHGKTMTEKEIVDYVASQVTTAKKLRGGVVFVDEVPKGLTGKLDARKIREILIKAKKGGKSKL

[10] = system: Wnt5a (protein binding on small-molecule microarray); experiment: Wnt5a binders on small-molecule microarray, primary screen, biophysical, 635/667 nm fluorescence (AID 1142); conditions: 635 nm fluorescence, higher = more signal;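 also: fluorescence read at 667 nm with signal to noise per printed feature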
[11] = cell viability in Huh7 cells, primary screen, cytotoxicity control for HCV replication inhibitor project, CellTiter-Glo luminescence, basal, 48 h (AID 1143); conditions: Huh7 HCV replicon, higher = more signal, called active from +8 up or from −8 down;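 also: Huh7 hepatoma cells carrying a hepatitis C replication reporter with no stimulus; test concentration not given here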
[12] = P. aeruginosa biofilm formation inhibitors, primary screen, PAO1 strain, BacTiter-Glo luminescence, LB-PBS (AID 1144); conditions: 12 h, higher = more signal
[13] = CREB reporter modulators without forskolin, primary screen, cell-based, PC12, CRE-LacZ reporter, unstimulated (AID 1145); conditions: no forskolin, luminescence, 4.5 h, higher = more signal, called active from +8 up or from −8 down
[14] = CREB reporter modulators under forskolin, primary screen, cell-based, PC12, CRE-LacZ reporter, forskolin-stimulated (AID 1146); conditions: luminescence, 4.5 h, higher = more signal, called active from +8 up or from −8 down;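 also: PC12 cells with 6xCRE LacZ reporter stimulated by forskolin 10 µM; beta-galactosidase reporter signal reflecting CREB driven transcription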
[15] = target: Streptavidin (Streptomyces avidinii) (UniProt P22629); experiment: streptavidin binders on small-molecule microarray, primary screen, artefact control for SMM compound annotation, biophysical, 635/667 nm fluorescence (AID 1147); conditions: streptavidin binding, higher = more signal;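 also: signal reflects streptavidin binding to arrayed compounds as a control protein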
Sequence of Streptavidin (Streptomyces avidinii) (P22629 whole entry, looked up): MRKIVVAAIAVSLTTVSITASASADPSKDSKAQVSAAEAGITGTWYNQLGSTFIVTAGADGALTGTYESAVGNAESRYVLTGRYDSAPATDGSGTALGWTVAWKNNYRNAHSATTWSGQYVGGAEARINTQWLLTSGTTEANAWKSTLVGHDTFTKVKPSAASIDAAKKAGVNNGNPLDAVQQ

[16] = small-molecule binders of probe aInhba, primary screen, biochemical, small-molecule microarray, 635/667 nm fluorescence (AID 1148); conditions: higher = more signal;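 also: score merges 667nm spot fluorescence with signal-to-noise for antibody binding to printed compounds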
Torsin-1A (Homo sapiens) [17] = target: Torsin-1A (Homo sapiens) (UniProt O14656); experiment: torsin A binders from cell lysate, primary screen, small-molecule microarray, wild-type, 635/667 nm (AID 1149); conditions: COS7 hTOR1A-WT lysate, 635 nm fluorescence, higher = more signal
Sequence of Torsin-1A (Homo sapiens) (O14656 whole entry, looked up): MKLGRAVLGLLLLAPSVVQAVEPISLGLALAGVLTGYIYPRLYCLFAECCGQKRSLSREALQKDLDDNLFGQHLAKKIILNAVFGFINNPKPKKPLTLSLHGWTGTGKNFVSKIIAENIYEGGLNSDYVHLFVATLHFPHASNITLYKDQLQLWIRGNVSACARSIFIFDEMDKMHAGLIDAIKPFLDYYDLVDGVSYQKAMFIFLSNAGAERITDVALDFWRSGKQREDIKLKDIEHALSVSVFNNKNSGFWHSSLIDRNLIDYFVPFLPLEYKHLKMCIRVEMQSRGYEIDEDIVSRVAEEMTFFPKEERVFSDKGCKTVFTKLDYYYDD

Torsin-1A (Homo sapiens) [18] = target: Torsin-1A (Homo sapiens) (UniProt O14656); experiment: small-molecule binders of mutant TOR1A in lysate, primary screen, cell lysate, small-molecule microarray, COS7 lysate, 635/667 nm fluorescence (AID 1150); conditions: COS7 hTOR1A mutant lysate, 635 nm fluorescence, higher = more signal;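 also: score pools 667 nm emission and signal to noise measuring lysate protein binding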
[19] = system: Sonic hedgehog protein (Shh); experiment: small-molecule binders of Shh protein, primary screen, biochemical, small-molecule microarray, 635/667 nm fluorescence (AID 1151); conditions: small-molecule microarray binding, 635 nm fluorescence; higher = more signal;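 also: Shh protein binding to compounds spotted on small-molecule microarray slides; score combines spot fluorescence intensity with signal-to-noise across triplicate slides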

Row | SMILES | composite z-score [1] | composite z-score [2] | composite z-score [3] | composite z-score [4] | composite z-score [5] | composite z-score [6] | z-score [7] | composite z-score (Lefty1) | composite z-score [8] | z-score [9] | composite z-score [10] | z-score [11] | z-score [12] | z-score [13] | z-score [14] | composite z-score [15] | composite z-score [16] | composite z-score (Torsin-1A (Homo sapiens) [17]) | composite z-score (Torsin-1A (Homo sapiens) [18]) | composite z-score [19]
1 | CO[C@H]1O[C@H](CO)[C@@H](OC(=O)Nc2cccc(F)c2)[C@H](OC(=O)c2cc3ccccc3[nH]2)[C@H]1OC(=O)c1cc2ccccc2[nH]1 | -0.371 | -0.486 | 0.23 | 0.836 | 0.498 | -0.234 | -0.68 | 0.379 | 0.513 | -0.635 (inactive) | -0.363 | -3.31 (inactive) | -1.02 (inactive) | 1.03 (inactive) | -0.679 (inactive) | -0.256 | -0.128 | -0.536 | -0.18 | -0.111
2 | COc1ccc(CCNC(=O)[C@@]2(C)c3ccccc3C(=O)N(Cc3ccc(OC(F)(F)F)cc3)[C@H]2c2ccc(CO)cc2)cc1 | -0.0781 | 1.21 | 1.13 | 0.576 | 1.3 | 1.76 | 0.791 | 0.268 | 0.375 | -0.629 (inactive) | 0.887 | -4.18 (inactive) | 0.175 (inactive) | -0.179 (inactive) | 0.175 (inactive) | -0.535 | -0.166 | 0.43 | 1.43 | 1.23
3 | CN1C(=O)C2C=CC(C(O)c3ccc(I)cc3)N(N(c3ccccc3)c3ccccc3)C2C1=O (stereo not given) | -0.456 | -0.0563 | -0.164 | 0.25 | 0.524 | -0.394 | 1.74 | -0.432 | 0.536 | 0.899 (inactive) | -0.268 | -0.619 (inactive) | 0.257 (inactive) | -0.136 (inactive) | 0.58 (inactive) | 0.609 | -0.0581 | -0.728 | -0.545 | -0.416
4 | C=CCOC(=O)[C@@H]1[C@H]2C(=O)O[C@H](c3ccccc3)[C@H](c3ccccc3)N2[C@H](c2ccc(OCCOC(=O)[C@H]3C[C@H]4C(=O)N[C@@H](CCCCN(C)C)C(=O)N4[C@H]3c3cccc(OCCO)c3)cc2)[C@@]12C(=O)Nc1ccccc12 | 2.06 | -0.246 | 0.0815 | 0.498 | 0.519 | 0.382 | -0.407 | -0.0986 | 0.517 | 0.892 (inactive) | -0.234 | 0.132 (inactive) | -0.306 (inactive) | -0.394 (inactive) | -0.647 (inactive) | 1.61 | -0.141 | 1.2 | 0.824 | 0.769
5 | COCCCNC(=O)[C@@]1(Cc2ccccc2I)c2ccccc2C(=O)N(Cc2ccccc2C(F)(F)F)[C@H]1c1ccc(CO)cc1 | 0.611 | 0.742 | -0.0483 | 0.0568 | 0.672 | -0.742 | 0.104 | -1.15 | -0.107 | 0.636 (inactive) | -0.347 | -2.13 (inactive) | -0.528 (inactive) | -0.619 (inactive) | 1.15 (inactive) | -0.253 | -0.016 | 0.0167 | -0.0514 | -0.414
6 | CC(C)(C)OC(=O)CC[C@@]1(C(=O)N2CCOCC2)N=C(c2ccc(OCCCO)cc2)O[C@@H]1c1ccccc1CN=[N+]=[N-] | 3.27 | 1.26 | 0.855 | 0.949 | 1.4 | 1.76 | 0.193 | -0.271 | 0.898 | -1.2 (inactive) | 1.14 | -0.435 (inactive) | -0.202 (inactive) | 0.311 (inactive) | -0.0177 (inactive) | 1.05 | 0.529 | 0.401 | 2.23 | -0.33
7 | O=C1C[C@@](C(=O)NCC(F)(F)F)(c2ccc([N+](=O)[O-])cc2)[C@@H](c2ccc(CO)cc2I)N1CC12CC3CC(CC(C3)C1)C2 | 1.31 | 0.722 | -0.0231 | 0.93 | 0.994 | 1.34 | 1.73 | 1.22 | 0.249 | -0.251 (inactive) | 0.437 | -5.73 (inactive) | -1.44 (inactive) | 0.558 (inactive) | -1.01 (inactive) | 0.229 | 0.0167 | -0.286 | -0.251 | 1.53
8 | COC(=O)[C@@]1(Cc2ccccc2)[C@H]2c3cc(C(=O)N(C)C)n(CCF)c3C[C@H]2CN1C(=O)c1ccccc1 | 2.32 | 0.728 | 0.326 | 0.339 | 0.0139 | -0.551 | 0.551 | -0.773 | 0.969 | 1.02 (inactive) | 0.633 | -0.717 (inactive) | -0.247 (inactive) | 0.387 (inactive) | 0.218 (inactive) | 1.74 | 0.333 | -0.0224 | 1.16 | -0.187
9 | COCCOC(=O)N1C(=O)[C@@]2(c3cc(C#CCC(C(=O)OC)C(=O)OC)ccc31)[C@H](c1ccc(O)cc1)N1[C@H](c3ccccc3)[C@H](c3ccccc3)OC(=O)[C@H]1[C@@H]2C(=O)N1CCc2cc(OC)c(OC)cc2C1 | 2.46 | 1.2 | 0.362 | 0.741 | 1.27 | 1.26 | 0.627 | 0.633 | 0.801 | -1.05 (inactive) | 0.227 | -0.233 (inactive) | 0.12 (inactive) | 0.0384 (inactive) | 0.118 (inactive) | -0.341 | 0.0714 | 0.0553 | 0.391 | 1.31
10 | C=C(CCCC)C(=O)CC[C@@H](OC(C)=O)c1ccc(OCCO)cc1 | 1.51 | -0.161 | -0.162 | -0.134 | 1.46 | 1.4 | -0.275 | 1.69 | -0.578 | -1.4 (inactive) | 0.791 | -0.742 (inactive) | -1.12 (inactive) | 0.653 (inactive) | -0.101 (inactive) | -0.871 | 0.0154 | 1.34 | 0.084 | 1.52
